Shiga toxin inh – A qHTS for Small Molecule Inhibitors of Shiga Toxin | Vero cells, Shiga toxin protein synthesis inhibition reporter | inhibition, % at 38.7 µM | 290,000 tested, 9.2% active | AID 2315, 2010; in the data active = inhibition mostly above about 28%, no sharp cut-off; inactive = mostly below about 43%
Cycloheximide cs – Cycloheximide Counterscreen for Small Molecule Inhibitors of Shiga Toxin; max response, %; cell reporter, cycloheximide protein synthesis inhibition counterscreen; 300,000 tested, 12% active; in the data active = max response mostly above about 13%, no sharp cut-off; inactive = mostly below about 14%; also: read at 38.3 µM for the half of the compounds with a filed dose
LASV entry inh – qHTS for Inhibitors of binding or entry into cells for Lassa Virus. Lassa virus pseudotype entry inhibition, cell reporter. Potency, µM (highest dose often 37.9 µM), most hits filed as inhibitors. 300,000 tested, 1.2% active. AID 540256, 2011; calls by dose curve; tested in HEK293 cells; also: nearly all actives have a fitted effect of over 50% in size
MARV entry inh – qHTS for inhibitors of binding or entry into cells for Marburg Virus; Marburg virus pseudotyped entry inhibition, cell reporter; Potency, µM (top dose mostly 37.8 µM), most hits filed as inhibitors; 300,000 tested, 1.8% active; calls by dose curve; tested in HEK293 cells
Of the large screens only hits and unclear results are named; the others gave an inactive call. Sampled rows, rich in hits. Any-hit rate of the full collection: about 12%.

CCCc1c(NC(=O)Nc2ccc(F)cc2)cnn1-c1ccc(Cl)cc1	LASV entry inh 5µM, MARV entry inh inconclusive
COC(=O)c1ccccc1NC(=O)c1ccc(F)cc1	none
CCC(C)c1cc([N+](=O)[O-])cc([N+](=O)[O-])c1OC(=O)OC(C)C (configuration not stated)	none (no result: LASV entry inh, MARV entry inh)
COc1ccc(-c2oc3ccc(-c4ccc(OC)nc4)cc3c2C#CC2(O)CCCCC2)cc1	none (no result: LASV entry inh, MARV entry inh)
Cc1cccc(OCC(=O)N(Cc2ccccc2)c2ccccn2)c1	none (no result: Shiga toxin inh, Cycloheximide cs)
O=C1O/C(=C\C(=O)N2CCOCC2)c2ccccc21	none
COc1cc(-c2noc(-c3ccc(NCCc4ccccc4)c([N+](=O)[O-])c3)n2)cc(OC)c1OC	none (no result: Shiga toxin inh, Cycloheximide cs)
COc1ccc(NC(=O)Nc2ccccc2SC)c(OC)c1	none (no result: LASV entry inh)
CCCCn1c(=O)[nH]c(=O)c2c1nc(-c1ccc(OCCC)c(OCC)c1)n2CCOC	LASV entry inh inconclusive
COCCn1c(-c2ccccc2)cnc1SCC(=O)Nc1cccc2ccccc12	LASV entry inh inconclusive, MARV entry inh inconclusive
Cc1ccc2nc(SCC3CCCCO3)[nH]c2c1 (configuration not stated)	Shiga toxin inh 43.9, Cycloheximide cs 29.7, LASV entry inh inconclusive, MARV entry inh 2.82µM
[O-]/[N+](=C\c1ccncc1)c1ccc(Br)cc1	Cycloheximide cs 17, MARV entry inh inconclusive
CCn1c(SCC(=O)N/N=C/c2ccc(OC)c(OC)c2)nc2ccccc21	none
O=C(COc1cccc(Oc2ccccc2)c1)Nc1ncccn1	Shiga toxin inh 29.3, Cycloheximide cs 13.8
Cc1ccc(-n2nc(C)c3c(=O)[nH]c(C(F)(F)F)nc32)cc1	none
COC(=O)c1ccc(NC(=O)c2c(-c3ccccc3)c(-c3ccccc3)nn(C)c2=O)cc1	none (no result: Shiga toxin inh, Cycloheximide cs)
CC1CC(N(C(=O)c2ccc(Cl)cc2)c2ccccc2)c2ccccc2N1C(=O)c1ccco1 (configuration not stated)	LASV entry inh 20µM, MARV entry inh inconclusive
COc1ccc(CCNC(=O)c2coc(=O)c(Br)c2)cc1	Shiga toxin inh 71, Cycloheximide cs 26 (no result: LASV entry inh, MARV entry inh)
O=C(CNC(=O)CNC(=O)c1ccc(Cl)cc1Cl)NCc1cccc(Cl)c1	none
COc1ccc(CCNC(=O)CN(C)S(=O)(=O)c2ccc(Br)s2)cc1OC	none
O=C(CN1C(=O)CSc2ccc(S(=O)(=O)N3CCOCC3)cc21)NCc1cccnc1	none
COc1ccc(NC(=O)COC(=O)c2c3c(nc4ccccc24)CCCC3)cc1Cl	LASV entry inh inconclusive, MARV entry inh inconclusive
C/C(=N\NC(=O)C(N)=O)c1ccc(OC(F)F)cc1	none
O=S(=O)(/N=C(/Nc1cccnc1)c1ccccc1)c1ccc(F)cc1F	none (no result: Shiga toxin inh, Cycloheximide cs)
CCCCc1nc2cc(C(=O)N3CCN(c4nc(C)cnc4C)CC3)ccc2o1	Shiga toxin inh 70.5, Cycloheximide cs 47.4 (no result: LASV entry inh, MARV entry inh)
Cc1cc(C)c2oc(-c3ccc(C)c(NC(=S)NC(=O)/C=C/c4ccco4)c3)nc2c1	Shiga toxin inh 44, Cycloheximide cs 29, LASV entry inh inconclusive
COc1cccc(CC(=O)Nc2nc(-c3ccc(F)c(F)c3)cs2)c1	LASV entry inh inconclusive, MARV entry inh inconclusive
CN(N=Nc1cccc([N+](=O)[O-])c1)c1cccc([N+](=O)[O-])c1	Shiga toxin inh 109, Cycloheximide cs 33
COCCOC(=O)CSc1ncccc1-c1nc2cc(C)c(C)cc2[nH]1	Cycloheximide cs 32.8 (no result: LASV entry inh, MARV entry inh)
O=C(CSc1nnc(-c2cccc(Cl)c2)o1)Nc1ccc2c(c1)OCCO2	Shiga toxin inh 36, MARV entry inh inconclusive
COc1ccc([N+](=O)[O-])c(S(=O)(=O)c2ccccc2)n1	LASV entry inh 7.1µM, MARV entry inh inconclusive
Cc1ccc(-c2ccc(=O)n(CCC(=O)NCCN3CCCCC3C)n2)cc1 (configuration not stated)	none
CCCC(=O)Nc1nc2ccc(OC)cc2s1	Shiga toxin inh 104, Cycloheximide cs 75 (no result: LASV entry inh, MARV entry inh)
COc1ccc(-c2noc(CN(C)Cc3ccc(C)o3)n2)cc1	Shiga toxin inh 35, Cycloheximide cs 11 (no result: LASV entry inh, MARV entry inh)
CN(C)c1cc(O)c(C(=S)Nc2ccccc2)c(N(C)C)c1	Shiga toxin inh 40.9, Cycloheximide cs 21.9, MARV entry inh inconclusive
COc1cccc(/C=N/Nc2snc(SC)c2C#N)c1O	Shiga toxin inh 69.4, Cycloheximide cs 72.3, LASV entry inh inconclusive, MARV entry inh inconclusive
Fc1ccc(NC(=S)NCCc2ccccc2)c(F)c1F	Shiga toxin inh 109, Cycloheximide cs 35
Cc1ccc(S(=O)(=O)Nc2ccc(-c3ccc4nncn4n3)cc2)cc1	none (no result: Shiga toxin inh, Cycloheximide cs)
Cc1ccc(NC(=O)CSCC(=O)NNC(=O)c2nn(C)c(=O)c3ccccc23)cc1	none (no result: Shiga toxin inh, Cycloheximide cs)
Cc1ccccc1NC(=O)C1CCN(C(=O)N2CCOc3ccccc32)CC1	none (no result: LASV entry inh, MARV entry inh)
Cc1ccc([N+](=O)[O-])cc1NC(=S)NC(=O)C(C)(C)C	Cycloheximide cs 14
Cc1c(OCC(=O)N(C)C)ccc2c3c(c(=O)oc12)CCCCC3	none (no result: LASV entry inh, MARV entry inh)
C[C@@H]1CC2=CCCC2[C@]2(O1)C(=O)N(Cc1ccc(F)cc1)c1cccc(Br)c12 (some centres not stated)	none (no result: Shiga toxin inh, Cycloheximide cs, LASV entry inh)
CCOc1ccc(N(CC(=O)Nc2ccc(Br)cc2)S(C)(=O)=O)cc1	Shiga toxin inh 54, Cycloheximide cs 30 (no result: LASV entry inh, MARV entry inh)
CCOC(=O)C1CCCN(C(=O)c2ccc3oc(CCc4ccccc4)nc3c2)C1 (configuration not stated)	Cycloheximide cs 39 (no result: LASV entry inh, MARV entry inh)
CCCCOc1ccc(C(=O)N/C(=C/C=C/c2ccccc2)C(=O)O)cc1	none
CSc1nnc(C)c(=O)n1COC(=O)/C=C/c1ccc2c(c1)OCO2	none
COc1cccc(-c2nnn(CCC(=O)O)n2)c1	none
O=C(c1ccc2oc(CCCc3ccccc3)nc2c1)N1CCCC1	Shiga toxin inh 129, Cycloheximide cs 63, LASV entry inh inconclusive
COc1ccc(-c2c(C)nn(-c3ccccc3)c2N)cc1	Cycloheximide cs 23.4, LASV entry inh inconclusive
Cc1ccc(CN2CN(S(=O)(=O)c3cccs3)c3nc4ccccc4nc32)cc1	Shiga toxin inh 81, Cycloheximide cs 91, LASV entry inh inconclusive
O=C(CSc1nnc(NC(=O)c2ccc3c(c2)OCO3)s1)NCc1ccco1	Cycloheximide cs 23, LASV entry inh inconclusive, MARV entry inh 7.1µM
COc1cc2ncc3c(-c4ccc(C)cc4)nn(-c4ccc(F)cc4F)c3c2cc1OC	none (no result: Shiga toxin inh, Cycloheximide cs, MARV entry inh)
Cc1ccc(NC(=O)CN2CCCCCC2)c(Br)c1	Shiga toxin inh 81, Cycloheximide cs 36, MARV entry inh inconclusive
O=C(COC(=O)Cc1ccc(Br)cc1)NCc1cccs1	none (no result: Shiga toxin inh, Cycloheximide cs)
Cc1onc(-c2c(F)cccc2Cl)c1C(=O)OCC(=O)Nc1cccc(S(=O)(=O)N(C)C)c1	LASV entry inh inconclusive, MARV entry inh 15.8µM (no result: Shiga toxin inh, Cycloheximide cs)
O=C(N/N=C/C=C\c1ccco1)c1ccccn1	Cycloheximide cs 24.0
CS(=O)(=O)C1=NSC2=NC(=O)/C(=C\c3ccc(OS(=O)(=O)c4ccccc4)cc3)C(=N)N21	Shiga toxin inh 34, Cycloheximide cs 16 (no result: LASV entry inh, MARV entry inh)
CC(=O)c1ccc(Oc2nc(C)nc3c2oc2ccccc23)cc1	none (no result: Shiga toxin inh, Cycloheximide cs, MARV entry inh)
COc1ccc(C(C(=O)NC(C)(C)C)N(C(=O)CCC(=O)Nc2cc(C)on2)c2cccc(C)c2C)cc1 (configuration not stated)	MARV entry inh inconclusive
O=[N+]([O-])c1ccccc1OCCCN1CCc2ccccc2C1	Cycloheximide cs 9.9

Assay outcomes from PubChem BioAssay.
